Source: PubChem BioAssay (National Center for Advancing Translational Sciences (NCATS))
Compounds with a hit are over-represented: about 12% of the library has one in this group of screens.
Sfp PPTase inh: inhibitors of Bacillus subtilis Sfp phosphopantetheinyl transferase; Potency, µM, for the others: largest response in the series, negative = inhibition, hits mostly inhibitors; AID 1490; Biochemical Sfp PPTase activity, qHTS; 310,000 compounds, 3.5% hits; Q9F4F7;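 further: the enzyme is Sfp with the accession as filed and its product quenches rhodamine fluorescence; 0% = enzyme reaction without inhibitor and -100% = no enzyme wells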
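Compounds were incubated with enzyme (final 15 nM) for 15 min at room temperature before substrate addition started the reaction. Fluorescence at 525 nm excitation, 598 nm emission was recorded immediately and after 30 minutes.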
BAZ2B inh: BAZ2B (human) inhibition; AlphaScreen BAZ2B-H3K14Ac peptide displacement; Potency, µM (top dose mostly 114 µM), for inactives: at the top dose activity change, negative = inhibition, usual class: inhibitors; 360,000 compounds, 4.4% hits; further: on the % scale 0 is the no-effect control and ±100 the full control effect; nearly all actives have a fitted effect of over 60% in size
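Complex of BAZ2B and biotin-H3K14Ac (50 nM apiece) forms over 30 min at RT, then faces library compounds up to 110 uM for another 30 min; AlphaScreen beads added, 20 min dark incubation, luminescence read.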
L3MBTL1 inh: L3MBTL1 (human) inhibition; Q9Y468; AlphaScreen L3MBTL1–H3K9me1 peptide binding; Potency, µM (doses to about 57.1 µM), for inactives: at the highest dose activity, negative = inhibition, hits mostly inhibitors; 230,000 compounds, 0.66% hits; further: on the % scale 0 is the no-effect control and ±100 the full control effect; nearly all actives have a fitted effect of over 60% in size
Target sequence (Q9Y468 whole entry, looked up): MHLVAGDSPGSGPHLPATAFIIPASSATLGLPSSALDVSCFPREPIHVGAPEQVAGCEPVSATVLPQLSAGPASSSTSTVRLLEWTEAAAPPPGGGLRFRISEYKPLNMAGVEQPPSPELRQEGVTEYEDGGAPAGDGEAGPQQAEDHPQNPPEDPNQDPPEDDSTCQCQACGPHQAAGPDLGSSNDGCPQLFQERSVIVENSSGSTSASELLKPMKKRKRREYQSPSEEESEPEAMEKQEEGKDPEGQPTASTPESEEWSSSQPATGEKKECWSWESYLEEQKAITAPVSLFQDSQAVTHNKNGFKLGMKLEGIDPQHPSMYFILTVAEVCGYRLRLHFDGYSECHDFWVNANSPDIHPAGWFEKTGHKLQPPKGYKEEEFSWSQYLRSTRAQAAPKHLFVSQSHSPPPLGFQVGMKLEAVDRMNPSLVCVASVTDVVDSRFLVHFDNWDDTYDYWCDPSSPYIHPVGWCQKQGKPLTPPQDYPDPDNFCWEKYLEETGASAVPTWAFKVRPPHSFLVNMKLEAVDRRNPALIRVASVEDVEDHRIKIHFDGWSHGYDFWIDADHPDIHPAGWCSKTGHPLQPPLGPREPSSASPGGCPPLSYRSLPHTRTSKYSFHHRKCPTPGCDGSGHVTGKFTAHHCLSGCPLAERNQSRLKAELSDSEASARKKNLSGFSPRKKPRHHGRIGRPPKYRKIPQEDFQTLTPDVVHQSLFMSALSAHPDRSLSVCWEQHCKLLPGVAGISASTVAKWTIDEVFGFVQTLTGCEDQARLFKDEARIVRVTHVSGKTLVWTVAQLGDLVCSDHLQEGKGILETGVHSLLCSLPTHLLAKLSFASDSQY
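AlphaScreen proximity signal between nickel-chelate acceptor and streptavidin donor beads (final 10 ug/mL) reports binding of 50 nM L3MBTL1 to 75 nM biotin-H3 K9me1 peptide; complex incubated with compounds 30 min at room temperature; cefsulodin titration as control.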
HP1b binding inh: inhibitors of HP1-beta chromodomain binding to methylated histone tails | Potency, µM (doses to about 114 µM), for inactives: at the highest dose activity change, negative = inhibition, most hits filed as inhibitors | AlphaScreen HP1-beta / biotin-H3K9me3 peptide binding | 390,000 compounds, 0.56% hits | P83916; further: nearly all actives have a fitted effect of over 70% in size
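AlphaScreen: HP1-beta (50 nM) preformed 30 min with biotin-H3(1-18)K9me3 peptide (50 nM) in PBS pH 7.4, 0.01% Tween-20. Compound added for 30 min at RT, then streptavidin donor/nickel chelate acceptor beads (10 ug/mL) for 30 min.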
JMJD2A Tudor inh: inhibitors of human JMJD2A Tudor domain; O75164; AlphaScreen JMJD2A-Tudor / H3K4me3 peptide binding; Potency, µM (series often up to 114 µM), for the others: at the top dose activity change, negative = inhibition, most hits filed as inhibitors; 390,000 compounds, 4.4% hits; further: on the % scale 0 is the no-effect control and ±100 the full control effect; nearly all actives have a fitted effect of over 50% in size
G9a inh: G9a (human) methyltransferase inhibition; G9a H3K9 monomethylation, AlphaScreen, 2 h; AID 504332; Q96KQ7; 350,000 compounds, 8.8% hits; Potency, µM (doses to about 102 µM), without a hit: top-dose activity, negative = inhibition, hits mostly inhibitors; further: on the % scale 0 is the no-effect control and ±100 the full control effect; nearly all actives have a fitted effect of over 75% in size
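G9a (20 nM) was preincubated 15 min with compound, then reacted 2 h at room temperature with 500 nM biotin-H3K9 peptide and 20 µM SAM. Monomethyl-H3K9 detected by AlphaScreen using anti-H3K9me1 antibody.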
Starred values were filed as active, the others as inactive; ? = inconclusive; · = no result shown; [ ] = another dose, or the depositor's remark. The call rests on the fitted dose curve; in most records, active means well fitted curve in the direction sought with a large enough effect; inconclusive means small, poorly fitted or top-dose-only effect, or another doubt; inactive means no such curve, though single readings can be large; an effect the other way counts as inactive or inconclusive. Potency means the concentration at half of the fitted maximal effect.

SMILES | Sfp PPTase inh | BAZ2B inh | L3MBTL1 inh | HP1b binding inh | JMJD2A Tudor inh | G9a inh
OCCN1CCN(CCSc2ccccc2)CC1 | -4% | -17% | 9% | 0% | 28µM* | ?
CCN(Cc1ccccc1)c1ccc(N=Nc2nn(C)c(C)c2[N+](=O)[O-])cc1 | -6% | 8.9µM* | 16µM* | ? | 6.3µM* | 10µM*
O=C(COC(=O)/C=C/c1cccc(F)c1)Nc1ccc2[nH]c(=O)[nH]c2c1 | · | -2% | -3% | 15% | -3% | -37%[59 µM]
CC[C@]1(c2ccccc2)NC(=O)NC1=O | 10% | · | · | · | · | ·
CCOC(=O)C1(Cc2ccccc2C)CCCN(S(=O)(=O)CC)C1 (stereo not drawn) | 9% | -5% | 2% | 23% | -5% | ·
O=C(NC(=S)NCc1ccccc1)c1cccc(Cl)c1 | -6% | -3% | 4% | 20% | 0% | ·
COc1ccc2oc(-c3cccc(NC(=O)c4cc([N+](=O)[O-])ccc4N4CCOCC4)c3)nc2c1 | · | ? | · | -11% | -29% | ?
COc1cccc(C=NNC(=O)c2ccncc2)c1O | · | · | · | 15% | 56µM* | ·
COc1ccc(CCCNC(=O)C2CCC(=O)N(CC3CCCCC3)C2)cc1 (stereo not drawn) | 10% | -18% | · | 11% | -5% | 24%
CCn1c(SCC(=O)Nc2oc(-c3ccccc3)c(-c3ccccc3)c2C#N)nnc1-c1ccncc1 | -7% | ? | · | -18% | ? | 7.9µM*
CCOC(=O)c1cccc(NS(=O)(=O)c2ccc3[nH]c4c(c3c2)CCCC4)c1 | · | 40µM* | · | ? | 28µM* | 14µM*
O=S(=O)(c1ccccc1)c1cc(O)ccc1O | -15% | -10% | -6% | -26% | -8% | 50µM*
O=C(COCc1cc(-c2ccc(F)cc2)on1)Nc1cccc(Cl)c1Cl | · | 2% | · | 23% | 5% | 4%[59 µM]
CCCCNS(=O)(=O)c1ccc2nc(-c3cccnc3)cc(C(=O)NCC(OC)OC)c2c1 | 8% | -1% | · | 49% | -9% | 10%
ClCCn1cnc2c(SCc3ccccc3)ncnc21 | · | · | · | 21%[57 µM] | -3% | ·
N#Cc1nc(-c2ccco2)oc1N1CCCC1 | 9% | 3% | · | 1% | -19% | 25%[2.33 µM]
NS(=O)(=O)c1cccc(NC(=O)COC(=O)c2ccc(S(=O)(=O)N3CCOCC3)cc2)c1 | · | · | · | 62% | -11% | ·
COc1cc(C(=O)Nc2ccc(Nc3ccccc3)cc2)cc(OC)c1OC | 1% | ? | -19% | -21% | ? | 50µM*
COc1cc([N+](=O)[O-])cc(/C=N/NC(=O)c2cccnc2)c1O | 1% | 18µM* | 14µM* | 13% | 22µM* | ·
Cc1ccc2[nH]c(=O)c(CN(Cc3nnnn3Cc3ccccc3)C3CCCC3)cc2c1 | -25% | -3% | -11%[11.4 µM] | 9% | -28% | 8.9µM*
Cc1ccc(NC(=O)C2CCN(C(=O)[C@@H]3Cc4ccccc4CN3)CC2)cc1 | 2% | -11% | · | 45% | -8% | 56µM*
CCOc1nc(C)cc(C)c1S(=O)(=O)c1cccc(Cl)c1 | 4% | 171% | · | 175% | 91% | 130%
O=C(O)/C(=C/c1ccco1)c1ccccc1 | 22µM* | -11% | -2% | · | · | ?
Cc1ccc(C(c2nnnn2CS(=O)(=O)c2ccc(C)cc2)N2CCN(c3ncccn3)CC2)cc1 (stereo not drawn) | 14% | 4% | -8% | 21% | -7% | -5%[59 µM]
Cn1c(CNc2nc(-c3ccccc3)cs2)nnc1SCC(=O)OC1CCCCC1 | -7% | ? | 8% | ? | -15%[57.1 µM] | ?
O=c1c(-c2ccccc2)nc2cnc(Nc3ccccc3)nc2n1C[C@H]1CCCO1 | 14% | · | · | · | · | 21%[0.501 µM]
CC(=O)c1ccc(N2C(=NC(=O)CCC3CCCC3)SC3CS(=O)(=O)CC32)cc1 (stereo not drawn) | -1% | -6% | · | 31% | -13% | 10%[59 µM]
